# The source made the active and inactive calls. How the source made its calls: active means hit-call score of the fitted dose curve at least 0.9, where 1 is the maximum; inactive means score below 0.9.
# Read-out: Transforming growth factor beta 1 (TGFb1), TGFB1 (gene 7040)
# Experiment: BSK_KF3CT_TGFb1: BioMAP Diversity Plus: KF3CT Assay for Transforming growth factor beta 1 (TGFb1) Biomarker Activity (AID 2283072)
# Conditions: primary human keratinocytes with fibroblasts; actives raise or lower the signal
# In short: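 Human keratinocyte/foreskin fibroblast co-culture; TGF-b1 measured by ELISA 24 h after dosing, fitted bidirectionally versus DMSO. Cytotoxicity checked in parallel cultures by total protein (SRB staining, 560 nm).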
SMILES,outcome,AC50
O=c1n(CC2CO2)c(=O)n(CC2CO2)c(=O)n1CC1CO1 (stereo unspecified),inactive,–
CCOC(=O)COc1ccc2c(c1)CC(NCC(O)c1cccc(Cl)c1)CC2 (stereo unspecified),inactive,–
O=C1CCC(N2C(=O)c3ccccc3C2=O)C(=O)N1 (stereo unspecified),inactive,–
Cn1cnc([N+](=O)[O-])c1Sc1ncnc2nc[nH]c12,inactive,–
CCOCCOCCOCCO,inactive,–
CCOC(=O)CC(CC(=O)OCC)(OC(C)=O)C(=O)OCC,inactive,–
CCCN(C1CCN(C(=O)C2CCNCC2)CC1)[C@@H]1CCc2ccc(OC)cc2C1,inactive,–
CC(C)CC(C)(O)C#CC(C)(O)CC(C)C (stereo unspecified),inactive,–
O=C(O)c1cc(N=Nc2ccc(S(=O)(=O)Nc3ccccn3)cc2)ccc1O,inactive,–
CNCc1ccc(NC(=O)c2c[nH]c3c2C(=O)CCC3)cc1,inactive,–
Cc1ccc(S(=O)(=O)O)cc1C,inactive,–
C1N2CN3CN1CN(C2)C3,inactive,–
Cn1c(=O)c2c(ncn2C)n(C)c1=O,inactive,–
Cc1[nH]cnc1C[C@H]1CCc2c(C)c3ccccc3n2C1=O,inactive,–
CCNc1ccccc1,inactive,–
On1ccccc1=S,–,9.8 µM (active)
CCCC(=O)OCC,inactive,–
Nc1cccc(N)c1,inactive,–
CC1=CC(=O)CC(C)(C)C1,inactive,–
Cc1ccc(O)cc1,inactive,–
CCn1nc(Cc2ccccc2)cc1C1CCN(C[C@H]2C[C@H](N(C)[C@@H](C(=O)O)C(C)C)C[C@@H]2c2cccc(F)c2)CC1,inactive,–
CC(C)CCO,inactive,–
Cc1ccc(N)cc1O,inactive,–
CN(C)c1ccc(N=NS(=O)(=O)O)cc1,inactive,–
COc1ccc2sc(C(=O)Nc3nnn[nH]3)c(OC(C)C)c2c1,–,19.9 µM (active)
O=C(O)CC(O)C(=O)O (stereo unspecified),inactive,–
CCCCCCCCCCCCCCCO,inactive,–
COC(=O)c1c(Cl)c(Cl)c(C(=O)OC)c(Cl)c1Cl,inactive,–
Nc1ccc(Nc2ccccc2)cc1,inactive,–

# Read-out: C-C motif chemokine 2 (Homo sapiens) (UniProt P13500)
# Experiment: BSK_KF3CT_MCP1: BioMAP Diversity Plus: KF3CT Assay for Monocyte Chemoattractant Protein 1 (MCP1/CCL2) Biomarker Activity (AID 2283073)
# Conditions: primary human keratinocytes with fibroblasts; actives raise or lower the signal
# In short: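 Keratinocytes and foreskin fibroblasts were co-cultured, dosed with chemical, and sampled 24 h later. MCP-1 was quantified by ELISA, and the endpoint was analyzed with bidirectional fitting using DMSO as negative control.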
SMILES,outcome,AC50
O=c1n(CC2CO2)c(=O)n(CC2CO2)c(=O)n1CC1CO1 (stereo unspecified),inactive,–
CCOCCOCCOCCO,inactive,–
CCOC(=O)CC(CC(=O)OCC)(OC(C)=O)C(=O)OCC,inactive,–
CCCN(C1CCN(C(=O)C2CCNCC2)CC1)[C@@H]1CCc2ccc(OC)cc2C1,inactive,–
O=C(O)c1cc(N=Nc2ccc(S(=O)(=O)Nc3ccccn3)cc2)ccc1O,inactive,–
CCNc1ccccc1,inactive,–
CCCC(=O)OCC,inactive,–
CC1=CC(=O)CC(C)(C)C1,inactive,–
Cc1ccc(O)cc1,inactive,–
CN(C)c1ccc(N=NS(=O)(=O)O)cc1,inactive,–
COc1ccc2sc(C(=O)Nc3nnn[nH]3)c(OC(C)C)c2c1,–,16.7 µM (active)
Nc1ccc(Nc2ccccc2)cc1,inactive,–

# Source: PubChem BioAssay (EPA / NIEHS)
